# GluA2 TARP mod: modulates AMPAR-stargazin complexes; O88602+P19491; HEK293 GluA2+stargazin, membrane potential dye (FDSS), glutamate EC50; hits were called plate by plate, in both directions; calls only at 30 µM; 40,000 compounds, 3.5% hits; AID 1259245;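 active means any of four per-well response measures lying three or more SD from its plate-wide compound average, in either direction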
# Target sequence (O88602 whole entry, looked up): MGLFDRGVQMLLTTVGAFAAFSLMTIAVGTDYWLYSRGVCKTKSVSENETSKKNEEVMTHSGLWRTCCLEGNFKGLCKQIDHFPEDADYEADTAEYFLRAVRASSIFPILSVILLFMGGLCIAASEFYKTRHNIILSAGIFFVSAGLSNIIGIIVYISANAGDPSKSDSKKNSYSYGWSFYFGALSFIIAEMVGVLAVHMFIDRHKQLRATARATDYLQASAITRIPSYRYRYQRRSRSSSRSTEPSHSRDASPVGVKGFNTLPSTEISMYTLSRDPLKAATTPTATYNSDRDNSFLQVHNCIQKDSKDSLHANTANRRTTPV
# Target sequence (P19491 whole entry, looked up): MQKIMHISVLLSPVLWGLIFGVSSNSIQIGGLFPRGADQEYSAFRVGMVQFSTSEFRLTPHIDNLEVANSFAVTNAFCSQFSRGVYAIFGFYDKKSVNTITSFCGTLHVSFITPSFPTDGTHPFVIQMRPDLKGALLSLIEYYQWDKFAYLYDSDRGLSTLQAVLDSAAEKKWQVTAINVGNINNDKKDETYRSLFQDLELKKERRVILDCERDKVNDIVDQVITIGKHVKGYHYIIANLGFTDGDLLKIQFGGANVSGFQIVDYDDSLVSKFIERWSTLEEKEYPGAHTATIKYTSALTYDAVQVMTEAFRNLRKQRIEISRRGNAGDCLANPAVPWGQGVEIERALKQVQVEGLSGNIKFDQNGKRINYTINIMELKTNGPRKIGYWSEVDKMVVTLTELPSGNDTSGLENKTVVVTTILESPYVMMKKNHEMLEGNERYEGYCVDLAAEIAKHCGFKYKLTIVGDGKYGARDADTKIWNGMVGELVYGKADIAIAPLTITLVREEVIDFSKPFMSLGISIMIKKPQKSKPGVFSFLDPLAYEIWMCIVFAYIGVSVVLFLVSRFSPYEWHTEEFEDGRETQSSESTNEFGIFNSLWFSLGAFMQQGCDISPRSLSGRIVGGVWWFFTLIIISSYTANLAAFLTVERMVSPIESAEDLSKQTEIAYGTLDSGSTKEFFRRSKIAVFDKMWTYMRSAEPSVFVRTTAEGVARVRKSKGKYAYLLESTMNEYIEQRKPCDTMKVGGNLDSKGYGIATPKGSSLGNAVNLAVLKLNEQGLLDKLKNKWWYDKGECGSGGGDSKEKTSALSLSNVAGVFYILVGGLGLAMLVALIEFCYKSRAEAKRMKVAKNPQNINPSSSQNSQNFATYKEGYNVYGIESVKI
# GIRK2 act: Activators of human GIRK2-containing channels; P48051; HEK293 GIRK2/NPY4 cells, thallium flux fluorescence; activation (% efficacy), % for hits at 37.5 µM; 34,000 tested, under 10 active; AID 1259324;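 active means primary screen hit, no activity in plain HEK293 cells, and in GIRK2-only cells above 5% efficacy rising with concentration; inactive means the rest, including fluorescent compounds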;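 further: efficacy is normalized control-subtracted fluorescence 15 s after thallium addition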
# Hits are given with their value; - = inactive; . = no result shown; + = active, no number; [ ] = another dose, or the depositor's remark. The entries come from a sample that favours hits as a whole.
SMILES,GluA2 TARP mod,GIRK2 act
CCc1cccc2sc(N3CCN(C(=O)Cc4ccc(S(=O)(=O)CC)cc4)CC3)nc12,+,.
Cc1[nH]c(=O)[nH]c(=O)c1CC(=O)Nc1cc(C(C)(C)C)no1,-,-
O=C(NCC1(O)CCOCC1)C(=O)Nc1ccccc1C(F)(F)F,-,-
COCC(C)NC(=O)C(=O)Nc1cccc(NC(C)=O)c1 (configuration not stated),-,.
CCNS(=O)(=O)CCCOc1ccc2c(c1)OCO2,-,-
O=C(NCC1CCN(C(=O)/C=C/c2ccco2)CC1)c1ccc2nsnc2c1,-,-
COC(=O)c1sccc1S(=O)(=O)NC1CCCC(O)C1 (configuration not stated),-,-
O=[N+]([O-])c1ccc(Nc2ccc(S(=O)(=O)Nc3nccs3)cc2)c([N+](=O)[O-])c1,-,14.0%[18.8 µM]
COc1ccccc1NC(=O)CC(NCCOCCO)C(=O)O (configuration not stated),-,.
COC(=O)/C=C1\S/C(=N\Nc2nc(C)cc(C)n2)N(c2ccccc2)C1=O,+,.
O=C(CCCS(=O)(=O)c1ccccc1)N1CCN(c2nc3c(F)cc(F)cc3s2)CC1,-,-
CCn1c(=O)c2c(nc3n(-c4ccc(OC)cc4)c(-c4ccccc4)cn23)n(C)c1=O,-,.
Cc1cc(NC(=O)C(=O)NCC2(c3cccs3)CCCC2)c2ccccc2n1,.,6.0%[75 µM]
COc1cccc(OCCOCC(O)CN2CCN(c3cc(Cl)ccc3C)CC2)c1 (configuration not stated),-,.
CCOC(=O)N1CCc2c(sc(NC(=O)c3cc(C)n(CC)n3)c2C(N)=O)C1,.,-
COc1cc(-c2noc(Cn3c(=O)n(-c4ccccc4)c(=O)c4sccc43)n2)cc(OC)c1OC,-,-
CCSc1nnc(NC(=O)Cc2cc(-c3cc4ccccc4o3)on2)s1,-,-
O=C(Nc1cccc(-c2cnc3n2CCC3)c1)c1cc2ccccc2oc1=O,+,-
O=C(c1ccc([N+](=O)[O-])o1)N(C(=O)N1CCCCC1)c1ccc(Cl)cc1,+,.
CCC(=O)Nc1sc2c(c1-c1nc3ccccc3s1)CCN(Cc1ccccc1)C2,-,.
COc1ccc(-n2nnc(C(=O)Nc3ccc(NC(C)=O)cc3)c2C(C)C)cc1,-,-
Cc1cc(N2CCN(Cc3ccccc3)CC2)nc(-n2cc([N+](=O)[O-])cn2)n1,+,-
COc1ccc(Cl)cc1C(=O)Nc1sc(SCC(N)=O)nc1-c1ccccc1,-,-
O=C(NCc1cccc2ccccc12)N(Cc1ccccn1)Cc1ccco1,.,-
O=C(Nc1cc2c3c(c1)CC(=O)N3CCC2)c1cnccn1,+,-
SMILES,GluA2 TARP mod,GIRK2 act
CCc1ccc(OCCOCC(O)CN2CCN(Cc3ccc4c(c3)OCO4)CC2)cc1 (configuration not stated),+,.
O=C(CN1C(=O)c2ccccc2S1(=O)=O)Nc1ccc2c(c1)OCO2,-,-
CN(C)c1ccc(/C=C2\SC(=S)N(c3ccc(O)cc3)C2=O)cc1,+,.
O=C(NCc1cccc2ccccc12)NCC1CCN(C(=O)COc2ccccc2)CC1,+,-
COC(=O)c1ccsc1NC(=O)CC1Nc2cc(C)c(C)cc2NC1=O (configuration not stated),+,-
COc1ccc(N2CCN(c3nc4c(c(=O)[nH]c(=O)n4C)n3CC(=O)c3ccccc3)CC2)cc1,-,.
CCC1CCCCN1S(=O)(=O)c1cc(C)c(Br)cc1C (configuration not stated),-,.
O=C(Cc1ccc(NS(=O)(=O)C2CCCCC2)cc1)NCc1cccs1,-,-
O=S(=O)(c1cccs1)N1CCN(c2ccc(N3CCCC3)nn2)CC1,+,-
COCCN1CCC(CNC(=O)C2CCN(S(C)(=O)=O)CC2)CC1,.,-
CN1CCCc2cc(CCNC(=O)C(=O)Nc3ccccc3Cl)ccc21,-,.
O=C(Nc1ccccc1)C(=O)Nc1ccc([N+](=O)[O-])cc1,-,.
COc1ccc(C(=O)Nc2cc(C3CC3)nn2-c2nc(C(C)C)cc(=O)[nH]2)cc1OC,+,-
CSc1ccc(CC(=O)Nc2ccc3c(c2)C(=O)NC3=O)cc1,-,.
CCOC(=O)N1CCc2c(sc(NC(=O)c3ccn(C)n3)c2C(=O)OC)C1,+,-
CSc1ccccc1NC(=O)c1ccc(=O)n(Cc2ccccc2F)c1,-,-
CC(C)c1c(C(=O)N2CCOCC2)nnn1-c1ccc(Br)cc1,-,-
CCN1CCc2c(sc(NC(=O)c3ccc(OC)c(OC)c3)c2-c2nc3ccccc3s2)C1,+,.
CC(C)N1CCc2c(sc(NC(=O)c3ccc(Cl)s3)c2-c2nc3ccccc3s2)C1,+,.
COCC(C)(O)CNC(=O)c1c(F)cccc1F (configuration not stated),+,-
COc1ccc(-c2cc(=O)n(CC(=O)N3CCN(c4ccc(O)cc4)CC3)cn2)cc1,.,-
CCc1cc(S(=O)(=O)N2c3ccccc3CC2C)ccc1OC (configuration not stated),-,.
CCCNC(=O)CCCCn1c(=O)c2ccccc2n(CC(=O)Nc2cccc(SC)c2)c1=O,-,-
CCSc1ccccc1C(=O)NC1CNC(=O)C1 (configuration not stated),-,.
Cc1cc(C)c2c(n1)nn1c(NCCCN(C)C)cc(C)nc21,+,-
SMILES,GluA2 TARP mod,GIRK2 act
Cn1nnc2c(Nc3ccc(Oc4ccccc4)cc3)ncnc21,-,-
OCCCc1nc2ccccc2n1Cc1ccc(F)cc1,-,.
CCCC(=O)Nc1ccc(C(=O)NCCNC(=O)C(CC)c2ccccc2)cc1 (configuration not stated),-,-
COc1ccc(C(=O)Nc2sc3c(c2-c2nc4ccccc4s2)CCN(C(C)C)C3)cc1OC,+,.
O=C(c1ccc(F)c(F)c1)N1CCC(c2ccsc2)CC1,-,-
COc1ccc(NS(=O)(=O)c2cccc([N+](=O)[O-])c2)cc1,-,.
CN1CCOc2ccc(NS(=O)(=O)c3ccc(-c4ccccc4)cc3)cc2C1=O,-,.
COc1ccc(S(=O)(=O)NCCNc2ccc(Nc3ccccn3)nn2)cc1OC,-,-
O=C(CCN1C(=O)c2ccccc2S1(=O)=O)Nc1ccc(S(=O)(=O)Nc2nccs2)cc1,-,-
Cc1ccc(C(=O)Nc2ccc(C(=O)NCCNC(=O)c3ccccc3C)cc2)cc1,+,.
COCC(C)(O)CNC(=O)c1cc(OC)cc(OC)c1 (configuration not stated),-,-
Cc1cccc(Nc2ccc(N3CCN(C(=O)C4CCCO4)CC3)nn2)n1 (configuration not stated),.,-
CC(=O)Nc1ccc2c(c1)CC(=O)N2C,-,.
CCN1CCc2nc(-c3ccc(F)cc3)n(CC(=O)Nc3ccccc3C)c(=O)c2C1,.,-
COc1ccccc1CNC(=O)CCc1c(C)nn(-c2nc(C)cc(=O)[nH]2)c1C,-,-
Cc1nc(-c2cccs2)c(CCC(=O)NCc2ccco2)s1,-,-
COc1ccc(C)cc1NC(=O)CCn1cnc2c(cnn2-c2ccccc2)c1=O,.,-
O=C(COc1ccccc1C1CC(c2ccccc2)=NN1C(=O)c1ccccc1)NCCO (configuration not stated),+,.
O=C(NCC(O)(c1ccccc1)C1CC1)c1cc2ccccc2o1 (configuration not stated),-,.
O=C(Nc1ccc(F)c(C(F)(F)F)c1)C1CN(C(=O)c2cccs2)C1,-,-
Cc1nn2c(N3CCN(c4ccccn4)CC3)cc(C(C)C)nc2c1-c1ccccc1,-,-
CCCCOC(=O)CCc1nc2ccccc2[nH]c1=O,-,.

# Screening results (PubChem)
